The source of these data is PubChem BioAssay AID1347056 (Sanford-Burnham Center for Chemical Genomics, 2019).

In all, about 360,000 compounds went through this assay and about 3,600 (1%) were called active. The full list was thinned out, with actives kept by preference. Values without a mark were called inactive.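 The calls were made as follows: active = compounds whose plate-normalised and pattern-corrected inhibition of the luciferase reporter signal at the single screening dose is 50% or more; inactive = the rest.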

A short description of the assay: inhibitors of TROY-driven NF-kB signaling, primary screen, Q293 LMP1-TROYcd cells, NF-kB luciferase, uHTS (AID 1347056). The note with it: Q293 LMP1-TROYcd NF-kB luciferase reporter, 4 h; at 10 µM; hits give high values.
As a reminder, the inhibition is the change of the read-out against control, counted positive when it falls. Regarding `C/C(CC(=O)NC(C)(C)C)=N\NC(=O)c1ccco1`, the inhibition was -29.8%.

Take `COc1cccc(/C=C/c2ccc3ccccc3n2)c1OC(C)=O`: the inhibition was 54.2% (active).

Turning to `CCCS(=O)(=O)NC(=O)C1(C)CCN(C(=O)c2sccc2C)C1` (stereo not given), the inhibition was -21%.

As for `COC(=O)[C@]1(C)N[C@H](CN(C)C(=O)c2ccc(C(C)(C)C)cc2)[C@@H]2C(=O)N(C)C(=O)[C@@H]21`, the inhibition was -13.4%.

Turning to `CCOC(=O)c1cc(C)sc1NC(=O)C1CCC1`, the inhibition is 12.2%.

For the molecule `Nc1nnc(SCC(=O)NC2CCCc3ccccc32)s1` (stereo not given), the inhibition was 21%.

Turning to `COc1ccc(N2CC(C)Cn3c2nc2c3c(=O)n(Cc3ccccc3F)c(=O)n2C)c(OC)c1` (stereo not given), the inhibition is 24.4%.

Regarding `O=C(Nc1ccccc1Cl)c1ccccc1S(=O)(=O)c1ccccc1[N+](=O)[O-]`, the inhibition is -26.1%.

Consider `CC(C)CNc1ncnc2c1cnn2Cc1ccc(Cl)cc1`, for which the inhibition was -3.29%.

Take `OCCCNc1nccc(-c2cc(Nc3cccc(Cl)c3)ncn2)n1`: the inhibition was 54.1% (active).

As to `COC(=O)CNc1nc(Cl)nc(N2CCC(C)CC2)n1`, the inhibition was 6.46%.

For the molecule `Cc1cccc2nc(CSc3nc4[nH]ncc4c(=O)n3-c3cccc(Cl)c3)cc(=O)n12`, the inhibition was 35.3%.

Take `Cc1ccc(Cc2c(-c3ccc(C)cc3)nc3c4ccccc4ccn23)cc1`: the inhibition was 54.4% (active).

On to `CC(NC(=O)c1ccc(S(=O)(=O)Nc2ccccc2)cc1)c1ccc(S(N)(=O)=O)cc1` (stereo not given), for which the inhibition is 2.55%.

`CN(CCC(=O)Nc1cc(S(=O)(=O)N(C)C)ccc1Cl)CC(=O)Nc1ccc(F)cc1`: the inhibition was 1.42%.

Regarding `O=C(Nc1ccc(N2CCOCC2)nc1)c1c(F)cccc1F`, the inhibition is -14.2%.

In the case of `Cc1ccc(-c2nc3ccc(Cl)cn3c2Cc2ccccc2)cc1`, the inhibition is -69.6%.

With `Cc1cc(OC(=O)c2ccc(OC(C)C)cc2)c([N+](=O)[O-])c(=O)[nH]1`, the inhibition was -22.1%.

Consider `COc1cccc2c(C)c(C(=O)O)[nH]c12`, for which the inhibition is 74.3% (active).

As for `CC(C)(C)c1nc2ccccc2c(=O)n1N1C(=O)c2ccccc2C1=O`, the inhibition was 12.4%.

On to `CC(NC(=S)Nc1ccc(OC(F)F)cc1)c1ccc(F)cc1` (stereo not given), for which the inhibition is -5.08%.

As for `CN(CCO)c1ccc(/C=N/Nc2nncc3ccccc23)cc1`, the inhibition was -22.8%.

Take `CC(=O)Nc1ccc(S(=O)(=O)N2CCC(N(C)CCC(C)C)CC2)cc1`: the inhibition was 15.7%.

For `CN1CCN(S(=O)(=O)c2cccc(C(=O)Nc3cccc(S(N)(=O)=O)c3)c2)CC1`, the inhibition is 14.3%.

With `Cc1ccc(S(=O)(=O)N(CC(=O)Nc2cccc([N+](=O)[O-])c2)Cc2ccc(Cl)cc2)cc1`, the inhibition was 44.3%.

In the case of `C/C(=N\NC(=O)Cc1ccccc1[N+](=O)[O-])c1cccnc1`, the inhibition was -4.21%.

Consider `CN(CCc1ccccn1)C(=O)c1ccc(OC2CCN(Cc3ccccn3)CC2)cc1`, for which the inhibition is 50.2% (active).

Regarding `CCOCCCNC(=S)N1CCC(NC(=O)C2CCCCC2)CC1`, the inhibition is 10.6%.

With `Cc1ccc(C)c(Cn2nnc3c(=O)[nH]c(C(=O)Nc4ccc(F)cc4)nc32)c1`, the inhibition is 30.7%.

Turning to `Cn1c(=O)c2c(nc(Br)n2CCSc2nc3ccccc3o2)n(C)c1=O`, the inhibition is -10.2%.

For the molecule `O=C(/C=C/c1ccc(Cl)c([N+](=O)[O-])c1)c1cccnc1`, the inhibition was 64.6% (active).

Take `COc1cccc(-c2cnc3c(NC(C)=O)cc(-c4cccc(NC(C)=O)c4)cn23)c1`: the inhibition is 12.8%.

`COCCN(C(=O)CCC(=O)Nc1ccccn1)C(C(=O)NCCC(C)C)c1ccc(OC)cc1` (stereo not given): the inhibition is 5.49%.

Take `O=C(CN1CCN(C2CCS(=O)(=O)C2)CC1)N1N=C(c2ccc(Cl)cc2)CC1c1ccco1` (stereo not given): the inhibition is 58.2% (active).

Regarding `COC(c1ccccc1)(c1ccccc1)C(Oc1nc(C)cc(C)n1)C(=O)O` (stereo not given), the inhibition is 4.6%.

`COc1ccc(CNC(=O)C2CCN(S(=O)(=O)N3CCOCC3)CC2)cc1`: the inhibition was 7%.

For the molecule `Cc1cc(C)c2c(=O)[nH]c(SCC(=O)Nc3ccc(Br)cc3)nc2n1`, the inhibition was 10.6%.

With `CN(C)CCNC(=O)c1ccc(Cl)c2cc3ccccc3nc12`, the inhibition was 51.8% (active).

`CN(C)/C=C(\C#N)C(=O)c1cccnc1Oc1ccc(F)cc1F`: the inhibition was -7.14%.

For `O=C(Nc1ccc(Cl)cc1)c1cc2nc(C3CC3)cc(C(F)(F)F)n2n1`, the inhibition is -25.1%.

On to `C[N+](C)(C)CCNC(=O)c1c[nH]c2ccccc12`, for which the inhibition is -5.29%.

In the case of `FC(F)(F)COc1nc(N2CCCCC2)nc(N2CCNCC2)n1`, the inhibition is -47.4%.

Turning to `COCCCn1c(-c2cccs2)nc2nc3ccccc3nc21`, the inhibition was 1.22%.

With `CC(=O)Nc1sc2c(c1C(c1cccc(F)c1)N1CCN(CCO)CC1)CCCC2` (stereo not given), the inhibition is -6.54%.

Take `Cc1ccc(S(=O)(=O)N2CCC3(CC2)OCCO3)c(C)c1`: the inhibition was 5.19%.

On to `Cc1nc(Nc2ccccc2F)c2nnn(Cc3ccccc3Cl)c2n1`, for which the inhibition was -1.4%.

With `Cc1cccc(NC(=O)Cn2cc(C(=O)c3ccco3)c3ccccc32)c1`, the inhibition is 8.41%.

Regarding `CC1CCCN(C(=O)Cn2c(=O)oc3ccccc32)C1` (stereo not given), the inhibition was -6.27%.

`O=C(/C=C/c1ccc(Cl)c([N+](=O)[O-])c1)c1ccc(O)cc1`: the inhibition was 55.6% (active).

Take `COc1ccc(N(CC(=O)NC(C)(C)C)C(=O)c2ccco2)cc1`: the inhibition is -5.86%.

`OCCNc1nc(Nc2ccc(Cl)c(Cl)c2)nc2ccccc12`: the inhibition is 68.4% (active).

On to `COc1cc(C(=O)OCC(=O)N(CC(C)C)C2CCS(=O)(=O)C2)ccc1OCC(C)C` (stereo not given), for which the inhibition was 6.44%.

On to `CCCCNC(=O)C[C@@H]1C[C@@]2(C(=O)OCC)CCC=C2N(Cc2ccco2)C1=O`, for which the inhibition was 1.34%.

Take `OC[C@@H]1CN(Cc2ccc(-c3ccccc3)cc2)C[C@H](n2cnc3c(NC4CCCC4)ncnc32)O1`: the inhibition was 52.3% (active).

On to `COc1ccc(NC(=O)CSCc2ccc([N+](=O)[O-])cc2)cc1OC`, for which the inhibition was -16.9%.

On to `CC(C)c1ccc(NS(=O)(=O)c2cn(C)c(=O)n(C)c2=O)cc1`, for which the inhibition was -2.58%.

Regarding `CC(C)CCC(C)NC(=O)c1ccc2nccnc2c1` (stereo not given), the inhibition was -39.8%.

Regarding `CC(C)c1ccccc1OCC(O)CN(CC(O)COc1cccc2ccccc12)C(C)C` (stereo not given), the inhibition was 65.6% (active).

`Cc1ccc(CSc2nc(-c3ccccc3)c(C#N)c(=O)[nH]2)cc1`: the inhibition was 54% (active).

With `COc1ccc(N(CC(=O)Nc2cc(OC)cc(OC)c2)S(=O)(=O)c2c(C)n[nH]c2C)cc1`, the inhibition is -9.7%.

Take `O=C(CSC(=S)N1CCOCC1)c1ccccc1`: the inhibition is 50.2% (active).

For the molecule `CCCCCCN1CCN(C2CN(Cc3cn(Cc4ccc(F)cc4)nn3)S(=O)(=O)C2)CC1` (stereo not given), the inhibition is 0.62%.

Take `N#Cc1c(-c2cccs2)nc(SCC(=O)c2ccc(Br)cc2)[nH]c1=O`: the inhibition is 18.2%.

In the case of `COc1ccccc1/C=C/CN1CCC(CO)(Cc2ccccc2)CC1`, the inhibition is -1.26%.

Consider `CCCN(CCC)CCNC(=O)c1cc2c(C)nc3ccccc3c2o1`, for which the inhibition is -8.54%.

Consider `Cc1cc(Cl)c(S(=O)(=O)Nc2ccc3c(c2)OCCO3)cc1OCC(N)=O`, for which the inhibition was 77.5% (active).

For `c1ccc(CN2CCC(N=C3NN=C(c4ccc5c(c4)OCCO5)CS3)CC2)cc1`, the inhibition is 77.6% (active).

For the molecule `Cc1noc(C)c1S(=O)(=O)N1CCCC(C(=O)Nc2nccs2)C1` (stereo not given), the inhibition is -32.5%.

Consider `COc1cc(/C(=C/c2ccccc2)c2ccccc2)c2c(c1)oc1ccccc12`, for which the inhibition is 0.46%.

Consider `CCOC(=O)c1c(-c2ccccc2)oc2cc(Br)c(O)c(C=O)c12`, for which the inhibition is 74.6% (active).

`Cc1cc(OCc2ccc(C(=O)Nc3ccc(C(=O)O)cc3)o2)ccc1Cl`: the inhibition was -33.7%.

Regarding `COc1cccc(NC(=O)COC(=O)c2ccc3ccccc3n2)c1`, the inhibition was -23.3%.

Turning to `Cc1cc(C(=O)COC(=O)C2CC2)c(C)n1-c1ccc(F)cc1`, the inhibition is 90.5% (active).

As for `CCc1ccccc1OCC(=O)Nc1ccc(C)c(S(=O)(=O)N2CCCCCC2)c1`, the inhibition is 3.2%.

`CC(Oc1ccc2c(-c3ccccc3)cc(=O)oc2c1)C(=O)NC(Cc1c[nH]c2ccccc12)C(=O)O` (stereo not given): the inhibition is -3.69%.

Regarding `COc1cc(/C=C/C(=O)O)cc(S(=O)(=O)Nc2ccccc2C(=O)NCCc2ccccc2)c1OC`, the inhibition was -15.9%.

`COc1ccc(NC(=O)CCNC(=O)Cn2cnc3sc4c(c3c2=O)CCCC4)cc1OC`: the inhibition was 11.8%.

Take `COc1ccc2c(c1)c(=Cc1ccc(N(C)C)cc1)c1cc(-c3ccccc3)[n+](C)n12`: the inhibition is 69.4% (active).

In the case of `CN(C)S(=O)(=O)c1ccc2oc(SCC(=O)Nc3ccccc3F)nc2c1`, the inhibition is -36.4%.

In the case of `O=C(NCc1cccs1)c1cc(-c2ccccn2)nc2ccc(Br)cc12`, the inhibition is -12.5%.

Consider `O=C(Nc1ncccc1O)c1ccc(S(=O)(=O)N2CCCCCC2)cc1`, for which the inhibition is -10.3%.

For `NC(=O)[C@H]1CC2(CC(c3cccc(NC(=O)[C@H]4CCC(=O)N4)c3)=NO2)CN1C(=O)c1ccccc1C(=O)c1ccccc1` (stereo not given in full), the inhibition is -0.31%.

Consider `Cc1ccccc1OCC(=O)Nc1ccc(N2CCN(C(=O)C(C)C)CC2)c(Cl)c1`, for which the inhibition was 52.5% (active).

Turning to `COCCNc1nc(NCc2ccc(NC(C)=O)cc2)c2sccc2n1`, the inhibition is 8.19%.

Take `N/C(=N\OC(=O)CCC1CCCCC1)c1ccccn1`: the inhibition is -40.4%.

For `C/C(CC(=O)NC(C)c1ccccc1)=N\NC(N)=S` (stereo not given), the inhibition is 0.63%.

Turning to `O=C(CC1CCCCC1)NCc1ccc(F)cc1`, the inhibition was -30.5%.

Take `CCOC(=O)/C(=C\c1ccc([N+](=O)[O-])cc1)C(=O)c1cc(C(C)=O)c(Nc2ccccc2)s1`: the inhibition was 1.46%.

On to `Cc1cc(S(=O)(=O)NC2CCCCC2)ccc1OCC(=O)NCc1cccnc1`, for which the inhibition is -5.71%.

Turning to `OC[C@@H]1CN(Cc2cccs2)C[C@H](n2cnc3c(NC4CCCC4)ncnc32)O1`, the inhibition was -12%.
